# Experimental data reported in PubChem BioAssay AID1259343 (VanderVen Lab, College of Veterinary Medicine, Cornell …, 2017).
# Out of some 6,200 compounds screened, about 2,900 (47%) were called active. Rule as the data show it: active = inhibition above about 50%; inactive = the rest. So high a share suggests a set chosen from earlier hits. The list shows a part of the results.
# Test: Mycobacterium tuberculosis growth inhibition, primary screen (AID 1259343)
# Conditions: inhibition: at 10 µM, stronger effect = higher value; outcome: 10 uM
row,SMILES,inhibition
1,CC1(C(=O)NCc2cccc3ccccc23)CCN1CCCc1ccccc1 (configuration not stated),32.3% (inactive)
2,COc1cc(NC(=O)CSc2ncnc3c2cnn3C)cc(OC)c1,35.5% (inactive)
3,CCOc1ncccc1C(=O)NCc1ccc(C)c(F)c1,35.2% (inactive)
4,CN(Cc1ccc2nsnc2c1)Cc1nc(Cc2ccccc2Cl)no1,31.6% (inactive)
5,CCOc1cccc(OCCCOc2ccc([N+](=O)[O-])cc2)c1,86% (active)
6,COc1ccc(CCNC(=O)c2cnc(C)cn2)cc1OC,41.9% (inactive)
7,Cc1nn(CO)c(C)c1Sc1ccc(Br)cc1,36.4% (inactive)
8,O=C1c2ccccc2C(=O)C1c1ccnc2ccccc12,-13.4% (inactive)
9,CCCCC(CC)CN1CNC(=S)NC1 (configuration not stated),48.2% (inactive)
10,Cc1cc(C)cc(CN2CCC(CCc3ccc(C(F)(F)F)cc3)CC2)c1,-22.4% (inactive)
11,Cc1cc(Cl)cc2sc(N(CCCn3ccnc3)C(=O)/C=C/c3cccs3)nc12,75.5% (active)
12,CN(Cc1cccc(NC(=O)C(C)(C)C)c1)C(=O)C(F)(F)F,4.53% (inactive)
13,CC(O)c1ccc(Oc2ccc(Br)cc2)cc1 (configuration not stated),72.8% (active)
14,O=c1c2ccccc2nnn1Cc1ccc(Cl)cc1,103% (active)
15,Cc1cc(C)c(OCC(=O)NS(=O)(=O)c2c(C)noc2C)c(C)c1,44% (inactive)
16,CC(=O)Nc1ccc(OCc2nnsc2Cl)cc1,85.4% (active)
17,CC(C)(C)c1ccc(S(=O)(=O)/C=C/C#N)cc1,102% (active)
18,CCCCC1C=CCN1C(=O)c1c(O)cccc1O (configuration not stated),3.76% (inactive)
19,Cc1ccc(CNC(=O)c2ccc(Br)o2)cc1F,16.3% (inactive)
20,Cc1ccnc(Nc2ccc(NCCNC(=O)Nc3cccc(Cl)c3C)nn2)c1,36.1% (inactive)
21,O=[N+]([O-])c1ccc(-c2nc(N=Nc3ccc(O)cc3)n[nH]2)cc1,84.3% (active)
22,NCC[C@H](O)C(=O)N[C@@H]1C[C@H](N)[C@@H](O[C@H]2O[C@H](CN)[C@@H](O)[C@H](O)[C@H]2O)[C@H](O)[C@H]1O[C@H]1O[C@H](CO)[C@@H](O)[C@H](N)[C@H]1O,98.7% (active)
23,O=C(OCc1cc2c(cc1Br)OCO2)c1cccc(O)c1,-12.8% (inactive)
24,Cc1nnc(N2C(=N)S/C(=C\c3c(-c4ccccc4)n(C)c4ccccc34)C2=O)s1,23.3% (inactive)
25,CCCc1cc(=O)[nH]c(-n2nc(C)cc2NC(=O)C23CC4CC(CC(C4)C2)C3)n1,100% (active)
26,CC(SC1CCCC1)C(=O)N1CCCC1 (configuration not stated),52.1% (active)
27,CCc1cc(=O)[nH]c(-n2nc(C)cc2NC(=O)c2ccc(Br)o2)n1,101% (active)
